KB-V1 cytotox – KB-V1 MDR subline cytotoxicity | KB-V1 MDR cells viability, CellTiter-Glo, 72 h | 3.4% of 400,000 active | Potency, µM (highest dose often 46.1 µM), most hits filed as cytotoxic | AID 1347076; note: nearly all actives have a fitted effect of over 60% in size
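In this primary screen, KB-V1 cells overexpressing P-gp are incubated with library compounds (lowest to highest concentration) for 72 h at 37 degrees C before a luminescent ATP viability read.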
DT40 TDP1 no CPT – qHTS for Inhibitors of human tyrosyl-DNA phosphodiesterase 1 (TDP1): qHTS in cells in absence of CPT; Potency, µM (titrated, usually from 46.2 µM), for the others: top-dose activity change, negative = growth inhibition, usual class: inhibitors; AID 686978, 2013; DT40 Tdp1-/- hTDP1 cells, no CPT, ATP luminescence, 48 h; 15% of 420,000 active; note: nearly all actives have a fitted effect of over 55% in size
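A cellular qHTS used chicken DT40 cells lacking endogenous Tdp1 but carrying stably transfected human TDP1. Compounds were applied without camptothecin, and cell growth kinetics were judged by ATP-dependent luminescence after ≥48 hr.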
TDP1 cell CPT – DT40-hTDP1 cell growth loss with CPT | chicken DT40 Tdp1-/-;hTDP1 cells + 20 nM CPT, ATP luminescence, 48 h | Potency, µM (highest dose often 46.2 µM), inactives show at the top dose activity change, negative = growth inhibition, hits mostly inhibitors | 12% of 420,000 active; note: nearly all actives have a fitted effect of over 55% in size
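Chicken DT40 Tdp1-/- cells complemented with human TDP1, 400 cells/well, exposed to compounds plus 20 nM camptothecin for at least 48 h at 37 C; viability read as ATP content by CellTiter-Glo luminescence.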
HT1080 IDH1KD tx – kills HT-1080 cells with IDH1 knockdown | HT-1080 IDH1 knockdown viability, ATP luminescence, 48 h | Potency, µM (series often up to 46.1 µM), without a hit: top-dose activity, negative = toxicity, most hits filed as cytotoxic | 2% of 360,000 active | AID 686971;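 note: 0% = DMSO wells and -100% = cell-free medium wells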
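HT-1080-IDH1KD cells (IDH1 knocked down), 750/well in RPMI with 5% FBS, treated with compound 48 h at 37 degrees C. Viability by CellTiter-Glo luminescence, normalised to DMSO and no-cell wells; concentration-response curves classed.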
KB-3-1 tox – KB-3-1 parental cell cytotoxicity. KB-3-1 viability, CellTiter-Glo ATP luminescence, 72 h. Potency, µM (highest dose often 46.1 µM), most hits filed as cytotoxic. 1.4% of 400,000 active. AID 1347075; note: nearly all actives have a fitted effect of over 60% in size
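KB-3-1 cells, DMEM (no phenol red) + 10% FBS; compound by pin transfer, 72 h, 37 °C. Readout: CellTiter-Glo luminescence after 10 min. Data normalized, curve-fitted.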
HT1080-NT tox – kills 2HG-producing HT-1080-NT fibrosarcoma cells. HT-1080-NT fibrosarcoma viability, CellTiter-Glo ATP luminescence, 48 h. Potency, µM (titrated, usually from 46.1 µM), for the others: at the highest dose activity, negative = less viability, hits mostly cytotoxic. 1.6% of 360,000 active. AID 686970;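 note: NT is the 2HG producing partner of a matched IDH1 knockdown line; 0% = DMSO-treated cells and -100% = media-only wells without cells; nearly all actives have a fitted effect of over 55% in size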
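HT-1080-NT fibrosarcoma cells (2HG-overproducing), 750 cells/well in RPMI with 5% FBS, dosed after 2 h and incubated 48 h at 37C. CellTiter-Glo luminescence normalized to DMSO and no-cell wells; concentration-response curves fitted and classed.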
An asterisk follows results filed as active; i = inactive; ? = inconclusive; . = no result given; [ ] = dose if it differs, or a comment. Compounds with a hit are over-represented: about 19% of the library has one in this group of screens. Calls come from the whole dose curve; as a rule, active = well fitted curve in the direction sought with a large enough effect; inconclusive = small, poorly fitted or top-dose-only effect, or another doubt; inactive = no such curve, though single readings can be large; an effect the other way counts as inactive or inconclusive. Unless noted, % is set by controls: 0 for no effect and ±100 for the full control effect; potency is the fitted concentration of half-maximal effect.

SMILES	KB-V1 cytotox	DT40 TDP1 no CPT	TDP1 cell CPT	HT1080 IDH1KD tx	KB-3-1 tox	HT1080-NT tox
Cc1cccc(N2CCN(c3nnnn3-c3ccccc3)CC2C)c1 (centres undefined)	i	?	?	-1%	i	1%
Cc1ccc(NC(=O)C(c2ccc(Cl)cc2)N2CCCCC2)cc1 (centres undefined)	i	13µM*	15µM*	20%	?	11%
CCCNC(=O)Cn1c(=O)/c(=C\c2ccc(-c3cccc([N+](=O)[O-])c3)o2)s/c1=C\C(=O)C(C)(C)C	i	23µM*	23µM*	0%	?	0%
Cc1ccc(Cl)cc1NC(=O)c1ccc2snnc2c1	i	-8%	-17%	.	i	.
CCCc1ccc(OCC(=O)Nc2scc(-c3cccs3)c2C(=O)OC)cc1	i	?	?	.	i	.
CCOC(=O)C1=CNS(=O)(=O)NC1c1ccc(C(=O)OC)cc1 (centres undefined)	i	-1%	2%	3%	i	2%
COc1ccc2oc(=O)c(C(=O)NCCc3c(C)[nH]c4c(C)cccc34)cc2c1	?	.	.	.	i	.
O=C(CCn1c(=O)oc2ccccc21)N1CCN(c2ccccc2F)CC1	23µM*	4%	-8%	6%	i	9%
CCNC(=O)C1(C)CCN(Cc2ccc(C#N)cc2)C1 (centres undefined)	i	-13%	-10%	19%	i	?
Cc1cc(C)c2oc(-c3cccc(NC(=O)c4cc5ccccc5o4)c3)nc2c1	i	?	?	.	i	.
CC(=O)c1ccc(NC(=O)CSc2ccc3nnc(CCNS(=O)(=O)c4ccc(C)cc4)n3n2)cc1	i	?	-28%	.	i	.
Cc1cccc(N2CCN(C(=O)c3cccn4c(=O)c5cc(Cl)ccc5nc34)CC2C)c1 (centres undefined)	i	?	18µM*	.	i	.
COc1cc(NS(=O)(=O)c2ccc3[nH]c4c(c3c2)CCCCCC4)cc(OC)c1	?	12µM*	?	.	i	.
O=C(NCc1cccc(F)c1)C1CCCN(C(=O)N2CCOc3ccccc32)C1 (centres undefined)	i	0%	2%	.	i	.
N#C/C(=C(/O)Cc1ccccc1)P(=O)(c1ccccc1)c1ccccc1	?	-10%	-10%	12%	i	17%
COc1cc(OC)c(-c2oc3ccccc3c(=O)c2O)c(OC)c1	?	7.3µM*	8.2µM*	?	8.2µM*	?
COc1cc(N2CCCC2)c(OC)cc1/C=C(/C#N)c1cccc(F)c1	16µM*	?	?	-1%	?	-3%
CN(c1ccc(F)cc1)S(=O)(=O)c1ccc(Cl)c(C(=O)OCC(=O)NCc2ccco2)c1	?	?	-7%	2%	i	1%
O=C(CCn1c(=O)c2ccccc2n(Cc2ccc(F)cc2Cl)c1=O)NCc1ccc2c(c1)OCO2	i	?	-1%	.	i	.
Cc1c(Cc2ccccc2)c(NCCCO)n2c(nc3ccccc32)c1C#N	?	16µM*	21µM*	-10%	i	-15%
O=C1/C(=C\c2ccc(O)cc2)SC(=S)N1Cc1ccccc1	i	?	?	23µM*	i	?
COC(=O)c1[nH]c2cc(C)ccc2c1NC(=O)CN1CCCc2ccccc21	i	26µM*	?	-2%	i	-4%
Cc1ccc2c(c1)cc1c(=O)n(Cc3ccc(Cl)cc3)nc(C)n12	i	-12%	-19%	.	i	.
O=c1[nH]c(=O)n(-c2ccc(F)cc2)c2c1C(C(F)(F)F)(C(F)(F)F)N=C(c1ccc(F)cc1)N2	?	3.3µM*	4.6µM*	18µM*	i	15µM*
CCOCc1nnc(NC(=O)CS(=O)(=O)c2ccc(C)cc2)s1	i	-18%	-4%	0%	?	8%
SMILES	KB-V1 cytotox	DT40 TDP1 no CPT	TDP1 cell CPT	HT1080 IDH1KD tx	KB-3-1 tox	HT1080-NT tox
CCCN1CCC(=O)N([C@H](CSc2ccc(OC)cc2)c2ccccc2)CC1	i	16µM*	?	2%	i	2%
Cc1nn(Cc2c(Cl)cccc2Cl)c(C)c1NC(=O)c1cnn2c(C(F)F)cc(-c3ccccc3)nc12	i	?	21µM*	12%	?	10%
CCN1CCOC(=O)C1CC(=O)Nc1ccc(Br)cc1 (centres undefined)	i	?	23µM*	.	i	.
CC1(C)OC(C)(C)/C(=C/Nc2ccc(O)cc2)C1=O	i	23µM*	?	11%	i	7%
C[C@H]1COc2cccc(N3CCC[C@@H]3CO)c2S(=O)(=O)N1	i	-16%	4%	18%	i	?
CS(=O)(=O)N1CCCC(c2nc(-c3ccc(S(=O)(=O)NCc4ccccc4)cc3)no2)C1 (centres undefined)	3.3µM*	10µM*	13µM*	?	?	?
Cc1noc(C)c1-c1ccc(C(=O)N2CCN(C)CC2)c2occc12	i	-17%	?	17%	i	10%
CC(C)=CCn1cnc2c1c(=O)n(C)c(=O)n2C	.	5%[9.04 µM]	-5%[9.04 µM]	.	.	.
Cc1ccc(Nc2c(-c3ccc(C)o3)nc3cccc(C)n23)cc1	i	11µM*	11µM*	-22%	i	-16%
CCOC(=O)C1=C(C)Nc2ncnn2C1c1cc(Br)ccc1F (centres undefined)	21µM*	26µM*	?	?	?	-8%
CC(C)CC(NC(=O)CCl)c1ccccc1 (centres undefined)	i	?	-27%	-1%	i	0%

Screening data from PubChem.
